The source of these data is PubChem BioAssay (Tox21).

Where “and” joins values, the source holds several entries; their conditions need not be identical. Equal values may be shown once. Records with an inconclusive call do not appear. Some structures have more than one record in an assay (separate samples or runs), and their calls can disagree. Calls of active or inactive are those of the source. Calls follow the shape of the dose curve; as a rule, active = well fitted cell-killing curve with a large enough effect in the repeat runs; inconclusive = weak or mixed curves, or effect the other way; inactive = no such curve, though single readings can be large or run the other way.
% is scaled to controls: 0 for no effect and ±100 for the full control effect; potency is read from the fitted curve at half-maximal effect.

This assay in a line: qHTS assay to identify small molecule antagonists of the retinoid-related orphan receptor gamma (ROR-gamma) signaling pathway - cell viability counter screen (AID 1159520). Also: nearly all actives have a fitted effect of over 50% in size. As to conditions: Tet-on RORgamma CHO cells viability, ATP luminescence, 16 h; series mostly up to 92.4 µM; activity, negative = cytotoxicity: at the top concentration. From the text:
U.S. Tox21 Program National Center for Advancing Translational Sciences [NCATS] NIH Chemical Genomics Center [NCGC] U.S. Environmental Protection Agency [EPA] National Institutes of Environmental Health Sciences [NIEHS] National Toxicology Program [NTP] U.S. Food and Drug Administration [FDA] Tox21 Assay Overview: Nuclear steroid hormone receptors are involved in many biological processes including inflammatory responses, cell proliferation, and apoptosis. Environmental factors or compounds disrupting these nuclear receptor pathways and gene expression may promote susceptibility to immunotoxicants and autoimmune diseases. One important group of these expression factors are the retinoid-related orphan receptors. To assess compounds that may interfere with the retinoid-related orphan receptor gamma (ROR-gamma) transcription factor, a cell-based luciferase assay was used. The CHO cell-based assay utilizes a TET-inducible ROR expression factor and ROR response element-LUC reporter gene. Reporter gene activity was induced using Doxycycline Hyclate and measured after 16 hr incubation. Tet-on ROR gamma CHO cells were used to screen against the Tox21 10K compound library for cytotoxicity by measuring the viability of the cells based on the quantitation of the ATP.
Tox21 Assay Protocol Summary: Tet-on ROR gamma CHO cells were dispensed at 1,000 cells in 4 uL of culture medium per well into white wall/solid bottom 1536-well plates using a Multidrop Combi (Thermo Scientific, Waltham, MA) dispenser. Following incubation at 37 C and 5% CO2 for 4 hr, 23 nL of compounds dissolved in DMSO, positive controls or DMSO only were transferred by a Pintool station (Kalypsys, San Diego, CA) and after 2 hr incubation at 37 C, one ul of 1 uM (final concentration) of Doxycycline Hyclate was added to all the wells by using a Flying Reagent Dispenser (FRD) (Aurora Discovery, San Diego, CA). After 16 hr incubation at 37 C and 5% CO2, 5 uL of CellTiter-Glo reagent (Promega Corporation, Madison, WI) was added to each assay plate using FRD. After 30 min incubation at room temperature, luminescence was quantified on a ViewLux plate reader (Perkin Elmer, Waltham, MA).
(In general: Quantitative high-throughput screening tests each substance at several concentrations.)
Take `C[As+](C)(C)CC(=O)[O-]`: the “activity, negative = cytotoxicity” value was 0.643% (inactive).
For the compound `CC1CCC(C(C)C)C(OC(=O)c2ccccc2N)C1` (stereo not given), the Potency is 53.7 µM (active).
Still for that read-out and setting: as for `CCc1nn(C)c(C(=O)NCc2ccc(C(C)(C)C)cc2)c1Cl`, the figure is 21.7 µM (active).
On to `ClC(Cl)=C(Cl)Cl`, for which the “activity, negative = cytotoxicity” value was 7.09% (inactive).
`O=S(=O)(c1ccc(Cl)cc1)c1ccc(Cl)cc1`: the “activity, negative = cytotoxicity” value was -15.6% (inactive).
Regarding `CCSC(C)CC1CC(=O)C(/C(CC)=N/OC/C=C/Cl)=C(O)C1` (stereo not given), the “activity, negative = cytotoxicity” value is -0.101% [at 42.5 µM] (inactive).
As to `CC(Cc1ccc(C(C)(C)C)cc1)CN1C[C@@H](C)O[C@@H](C)C1` (stereo not given in full), the “activity, negative = cytotoxicity” value is -3.96% (inactive).
The same measure, in the same setting: as for `Nc1ccccc1C(=O)OC/C=C/c1ccccc1`, the figure is -26.3% (inactive).
For the compound `CCN(CC)c1c([N+](=O)[O-])cc(C(F)(F)F)c(N)c1[N+](=O)[O-]`, the “activity, negative = cytotoxicity” value was -29.7% (inactive).
On to `CCCOCC(=Nc1ccc(Cl)cc1C(F)(F)F)n1ccnc1`, for which the Potency is 61.1 µM (active).
Consider `Clc1ccc(C(c2ccc(Cl)cc2)C(Cl)(Cl)Cl)cc1`, for which the Potency was 61.6 µM (active) and inactive.
Consider `CC(=O)/C=C/c1ccc2c(c1)OCO2`, for which the “activity, negative = cytotoxicity” value is -6.82% (inactive).
Turning to `Cc1ccc(OP(=O)(Oc2ccccc2)Oc2ccccc2)cc1`, the “activity, negative = cytotoxicity” value was -11.2% (inactive).
`S=C(SSC(=S)N1CCCCC1)N1CCCCC1`: the Potency was 0.188 µM (active).
`CC(=[OH+])/C=C(/C)[O-].CC(=[OH+])/C=C(\C)[O-].CC(=[OH+])/C=C(\C)[O-].[Al]`: the “activity, negative = cytotoxicity” value was -7.46% (inactive).
Consider `CCCCCCCCc1ccc(O)cc1`, for which the Potency was 61.5 µM (active).
For `CCS(=O)(=O)c1cccnc1S(=O)(=O)NC(=O)Nc1nc(OC)cc(OC)n1`, the “activity, negative = cytotoxicity” value is -6.06% (inactive).
Still for that read-out and setting: as for `CCCCOP(=O)(CCCC)OCCCC`, the figure is -11.2% (inactive); as for `N#C/C=C/c1ccccc1`, -1.17% (inactive).
For `CC(C)CC(C)Nc1ccc(Nc2ccccc2)cc1` (stereo not given), the Potency was 67.4 µM (active).
As to `COC(=O)N(C(=O)N1COC2(C(=O)OC)Cc3cc(Cl)ccc3C2=N1)c1ccc(OC(F)(F)F)cc1` (stereo not given), the “activity, negative = cytotoxicity” value is -11.9% [at 42.5 µM] (inactive).
Take `c1ccc(OCC2CO2)cc1` (stereo not given): the “activity, negative = cytotoxicity” value is 1.22% (inactive).
In the case of `CC(C)(C)C(O)C(Oc1ccc(-c2ccccc2)cc1)n1cncn1` (stereo not given), the “activity, negative = cytotoxicity” value is -21.4% (inactive).
For `CCCCN(CCCC)C(=S)[S-].CCCCN(CCCC)C(=S)[S-].[Zn+2]`, the “activity, negative = cytotoxicity” value was 2.36% (inactive).
Same read-out and setting: as for `Cc1cc(SCc2sc(-c3ccc(C(F)(F)F)c(F)c3)nc2C)ccc1OCC(=O)O`, the figure is -19.1% (inactive); as for `CC(C)CC(C)N` (stereo not given), 4.7% (inactive).
With `O=C1c2ccccc2C(=O)C1C(=O)C(c1ccccc1)c1ccc(Cl)cc1` (stereo not given), the Potency was 30.6 µM (active).
For `CCCCCCCCCBr`, the “activity, negative = cytotoxicity” value was -4.71% (inactive).
As to `COS(=O)(=O)c1ccc(C)cc1`, the “activity, negative = cytotoxicity” value is 0.262% (inactive).
As to `C1CCC2CCCCC2C1` (stereo not given), the “activity, negative = cytotoxicity” value was 5.24% (inactive).
Still for that read-out and setting: as for `CN(C)CCc1c[nH]c2cccc(O)c12`, the figure is -1.88% (inactive); as for `Nc1c(Oc2ccccc2)cc(O)c2c1C(=O)c1ccccc1C2=O`, -16% [at 42.5 µM] (inactive).
Take `[Cl][Sn]([c]1ccccc1)([c]1ccccc1)[c]1ccccc1`: the Potency is 0.411 µM (active).
Consider `CCCCCCCCCCCCCCCC[N+](C)(C)C`, for which the Potency was 29.5 µM (active) and 61.1 µM (active) and 29.8 µM (active).
For the compound `CCOCn1c(-c2ccc(Cl)cc2)c(C#N)c(Br)c1C(F)(F)F`, the Potency was 9.69 µM (active).
Consider `C=COCCCl`, for which the “activity, negative = cytotoxicity” value was -2.12% (inactive).
Consider `Cn1[nH]nnc1=S`, for which the “activity, negative = cytotoxicity” value is -0.357% (inactive).
For the compound `CCOP(=O)(NC(C)C)Oc1ccc(SC)c(C)c1` (stereo not given), the “activity, negative = cytotoxicity” value is 2.18% (inactive).
Still for that read-out and setting: as for `Cc1cc(C(F)(C(F)(F)F)C(F)(F)F)ccc1NC(=O)c1cccc(I)c1C(=O)NC(C)(C)CS(C)(=O)=O`, the figure is -12.6% [at 42.5 µM] (inactive); as for `C=CCOC(N)=O`, 9.63% (inactive).
